Screening results from PubChem BioAssay.
ALDH1A1 inh: blocks purified human ALDH1A1 activity | P00352 | Purified ALDH1A1, NADH fluorescence, propionaldehyde substrate | Potency, µM (highest dose often 75.3 µM), without a hit: at the top dose activity, negative = inhibition, most hits filed as inhibitors | 220,000 compounds, 7.3% hits | AID 1030;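 note: potency is the fitted concentration of half-maximal effect; plate controls were no enzyme wells and a reference inhibitor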
HPGD block: inhibitors of human 15-hydroxyprostaglandin dehydrogenase (HPGD). P15428. purified HPGD, NADH fluorescence kinetic, PGE2 substrate. Potency, µM, without a hit: top-dose activity change, negative = inhibition, most hits filed as inhibitors. 150,000 compounds, 4.3% hits. AID 894; note: potency is the fitted concentration of half-maximal effect
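NADH formation kinetics: reaction with 30 uM PGE2 and 1 mM NAD+ (final), 20 nM enzyme, Tris-HCl pH 8 with Tween 20, after 15 min compound preincubation at room temperature. Fluorescence change, last versus first of five reads.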
12-hLO inh: 12-hLO (ALOX12) enzyme inhibition. P18054. 150,000 compounds, 0.12% hits. Potency, µM (doses to about 57.1 µM), inactives show at the highest dose activity change, negative = inhibition, actives largely listed as inhibitors. purified 12-hLO, xylenol orange hydroperoxide absorbance; active = well fitted curve in the direction sought with a large enough effect; inconclusive = small, poorly fitted or top-dose-only effect, or another doubt; inactive = no such curve, though single readings can be large; an effect the other way counts as inactive or inconclusive; note: potency is the fitted concentration of half-maximal effect; nearly all actives have a fitted effect of over 55% in size
Target sequence (P18054 whole entry, looked up): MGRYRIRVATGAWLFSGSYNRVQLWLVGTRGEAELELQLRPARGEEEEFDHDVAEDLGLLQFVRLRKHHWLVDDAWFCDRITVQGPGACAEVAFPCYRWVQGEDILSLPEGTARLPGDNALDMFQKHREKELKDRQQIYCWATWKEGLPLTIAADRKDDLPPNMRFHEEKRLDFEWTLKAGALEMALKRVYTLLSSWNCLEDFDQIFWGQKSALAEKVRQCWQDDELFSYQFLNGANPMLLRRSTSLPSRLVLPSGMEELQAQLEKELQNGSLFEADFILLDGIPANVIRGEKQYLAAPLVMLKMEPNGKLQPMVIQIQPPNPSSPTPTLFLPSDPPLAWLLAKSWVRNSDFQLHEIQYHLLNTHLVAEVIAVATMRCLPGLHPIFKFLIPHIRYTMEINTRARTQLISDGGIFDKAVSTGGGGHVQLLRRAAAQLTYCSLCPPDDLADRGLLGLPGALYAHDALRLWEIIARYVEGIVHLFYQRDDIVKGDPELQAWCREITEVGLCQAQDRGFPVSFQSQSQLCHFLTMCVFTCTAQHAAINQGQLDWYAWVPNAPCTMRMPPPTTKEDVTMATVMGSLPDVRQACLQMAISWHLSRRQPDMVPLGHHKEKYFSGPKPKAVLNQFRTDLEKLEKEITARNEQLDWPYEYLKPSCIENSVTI
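Purified human 12hLO (150 nM final) was preincubated with compounds for 15 min at room temperature in 25 mM Hepes pH 7.0, 0.01% Triton X-100, then reacted with 40 uM arachidonic acid for 30 min. Hydroperoxide was detected with ferrous iron/xylenol orange.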
IMPase cell inh: membrane-permeable compound that blocks inositol monophosphatase. P97697. CHO-M1 cells, IP1 accumulation, HTRF TR-FRET ratio. inhibition (IP1 accumulation), % at 46.1 µM. 120,000 tested, under 10 active. AID 901; active = well fitted curve in the direction sought with a large enough effect in the signal ratio, not every such curve was filed as active; inconclusive = small, poorly fitted or top-dose-only effect, or a change in a side signal; inactive = no such curve, though single readings can be large or run the other way; the % refers to the signal ratio;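 note: cells stimulated with carbachol in lithium chloride buffer; plate controls were DMSO basal wells for no effect and reference inhibitor wells for full effect; higher means more IMPase inhibition seen as more IP1 and lower FRET ratio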
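The IP-One HTRF competitive assay in carbachol-stimulated CHO-M1 cells quantifies cellular IP1. Compounds spanned up to 46 uM final, and activity is expressed as AC50 from concentration-response fits of the ratio and donor data.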
PNC inhibitor: perinucleolar compartment assembly inhibition; PC3M PTB-GFP, PNC prevalence imaging, 16 h; active compounds read low; activity change (PNC), negative = inhibition, % at 10 µM; 140,000 compounds, 3.1% hits;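 active = readout at or below -70, meaning at least 70% loss of cells showing the perinucleolar compartment, a nuclear body marking cancer cells; inconclusive = readout between -30 and a set limit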;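 note: plate controls were DMSO wells for no effect and camptothecin positive control wells for full effect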
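PC3M cells stably expressing PTB-GFP, 750–1000 cells/well, treated 16 h at 37 °C with compound (23 nl of library stock), in duplicate. After paraformaldehyde fixation and Hoechst stain, imaged at 20x; PNC prevalence scored by image analysis.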
IMPase Li cell: membrane-permeable IMPase blocker, potentiated with lithium | CHO-M1 cells, IP1 TR-FRET (IP-One), carbachol + lithium | Potency, µM (series often up to 59.4 µM), for the others: top-dose activity, negative = IMPase inhibition, usual class: inhibitors | 210,000 compounds, 0.35% hits | AID 1457; active = well fitted curve in the direction sought with a large enough effect; inconclusive = small, poorly fitted or top-dose-only effect, or another doubt; inactive = no such curve, though single readings can be large; an effect the other way counts as inactive or inconclusive;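 note: IP1 builds up when IMPase is blocked and the TR-FRET signal falls; potency is the fitted concentration of half-maximal effect; plate controls were basal vehicle for no effect and high inhibitor control for full effect; nearly all actives have a fitted effect of over 50% in size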
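Steps: plate 2000 CHO-M1 cells per well and culture 16–30 h; add compound and lithium; incubate 30 min, 37C; add d2-IP1 tracer and Eu cryptate anti-IP1 antibody in lysis buffer; read after 10 min at room temperature.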
* marks the source's active call; other numbers are inactive results; ? = inconclusive; nt = no result shown; [ ] = remark or other dose. Only some compounds are listed: those with a hit (about 11% of all), similar ones and a draw of the others. Unless noted, calls come from the whole dose curve; as a rule, active = well fitted inhibition curve with a large enough effect (not every such curve was filed as active); inconclusive = small, poorly fitted or top-dose-only effect, or another doubt; inactive = no such curve, though single readings can be large or run the other way. Unless noted, % is set by controls: 0 for no effect and ±100 for the full control effect.

SMILES | ALDH1A1 inh | HPGD block | 12-hLO inh | IMPase cell inh | PNC inhibitor | IMPase Li cell
COc1ccc(-c2oc3ncn4nc(COc5ccc(Cl)cc5)nc4c3c2-c2ccc(OC)cc2)cc1 | nt | nt | nt | -10 | nt | nt
O=C(NCCN1C(=O)S/C(=C/c2ccccc2)C1=O)C1CCCN1C(=O)c1cccs1 (centres undefined) | -9% | nt | -2% | 1 | -23 | nt
O=C(CSc1ccc(Cl)cc1)N1CCN(c2ncc(C(F)(F)F)cc2Cl)CC1 | 8% | -13% | -1% | 20 | ? | 13%
Cn1c(N)c(N2CCCCC2)c(=O)n(CC(=O)Nc2ccc(Cl)c(Cl)c2)c1=O | 4% | -2% | -3% | -1 | -16 | 9%[38.3 µM]
COC(=O)CNC(=O)c1cc(-c2ccncc2)nc2c(C)c(Cl)ccc12 | 13µM* | nt | nt | nt | nt | 16%
Cc1ccc(NC(=O)CCC(=O)OCC(=O)c2ccc(Oc3ccc([N+](=O)[O-])cc3)cc2)cc1C | -11% | -15% | 1% | -1 | 138 | 7%[38.3 µM]
N#C/C(=C\c1ccc(C#N)cc1)C(=O)c1ccccc1 | 0.79µM* | nt | nt | nt | nt | nt
CCOC(=O)N1CCC(N2Cc3cccc(C(=O)Nc4ccc(CC)cc4)c3C2=O)CC1 | 130% | -14% | 0% | 1 | -108* | 22%[38.3 µM]
Cc1cccc2nc(-c3cccc(NC(=O)Cc4ccccc4)c3)cn12 | ? | -24% | 1% | nt | -109* | 4%
COc1cccc(C2C(C(=O)Nc3ccccc3)=C(C)Nc3nc(-c4ccccc4)nn32)c1 (centres undefined) | nt | nt | nt | 15 | nt | nt
S=C(NCCN1CCOCC1)Nc1cccc(Cl)c1 | 2% | -8% | -4% | nt | 16 | -11%
COc1ccc(NC(=O)CSc2nnnn2-c2ccc(OC)cc2)cc1 | 7% | -10% | -4% | 1 | 19 | 23%[38.3 µM]
COCCn1c(=O)c(C)nc2cncnc21 | ? | nt | nt | nt | nt | 4%
C=C(C)CNC(=S)Nc1nc2c(cc1C(=O)OCC)CCCC2 | 1µM* | -13% | 0% | nt | -15 | 4%
Cc1cc(Cc2cc(C)cc(C(C)(C)C)c2O)c(O)c(Cc2cc(C)cc(C(C)(C)C)c2O)c1 | 3%[13.5 µM] | -4% | -14%[11.4 µM] | nt | nt | 8%
C[C@H]1OC(OC2C(O)[C@@H](O)C(OC3C(O)[C@@H](O)C(O)O[C@@H]3CO)O[C@@H]2CO)[C@H](O)C(O)C1N[C@H]1C=C(CO)[C@@H](O)[C@H](O)C1O (some centres undefined) | 9% | -7% | -1%[0.00818 µM] | nt | nt | -11%
Cc1cc(C)n(-c2ccc(Cl)c(C(=O)Nc3ccc(-c4nnc5n4CCCCC5)cc3)n2)n1 | 1% | 1.8µM* | 1% | 2 | 20 | 0%[38.3 µM]
O=[N+]([O-])c1c(C(Cl)Cl)nn(-c2ccc(Cl)cc2)c1N1CCCCC1 | 2% | -3% | -2% | nt | -113* | 6%
COc1ccc(C2=NOC(C(=O)NCc3ccco3)C2)cc1 (centres undefined) | 22µM* | ? | 5% | 0 | 9 | 40%[38.3 µM]
COc1cccc2cc(C(=O)N3CCN(c4ccccc4F)CC3)c(=O)oc12 | ? | -17% | -5% | -8 | ? | 14%[38.3 µM]
O=C(/C=C/N1CCOCC1)c1ccc(-c2ccccc2)cc1 | ? | 28µM* | ? | -4 | -16 | 4%[38.3 µM]
O=C(c1oc2ccccc2c1CSCc1ccccc1)N1CCN(c2ncccn2)CC1 | 13µM* | -10% | -12% | 8 | -11 | 25%[38.3 µM]
CCOC(=O)c1nnn(-c2nonc2N)c1-c1ccc(OCC)cc1 | -14% | 4% | -2% | -3 | -12 | 6%[38.3 µM]
Cc1cc(/C=N/n2cnnc2)c(C)n1-c1ccc(Cl)cc1Cl | ? | -5% | -3% | 1 | ? | 18%[38.3 µM]
CSc1ccc(OC2CCCCC2NS(=O)(=O)c2ccc(Cl)cc2)cc1 (centres undefined) | 0.45µM* | -13% | -7% | nt | 3 | 3%
N#CC1=C(N)N(c2ccc(Oc3ccccc3)cc2)C(=O)C1 | 25µM* | -2% | -7% | -8 | 18 | 10%[38.3 µM]
Cn1c(=O)c([N+](=O)[O-])c(Cl)c2ccccc21 | 18µM* | nt | nt | nt | nt | 38%
N#Cc1ccccc1Cn1c(=O)n(Cc2ccc(C(=O)NCc3ccco3)cc2)c(=O)c2sccc21 | 25µM* | -7% | -1% | 6 | 97 | 8%
